Data as given in PubChem BioAssay AID2108 (National Center for Advancing Translational Sciences (NCATS), 2009).
Results filed as inconclusive are left out. Calls follow the shape of the dose curve; as a rule, active = well fitted curve in the direction sought with a large enough effect; inconclusive = small, poorly fitted or top-dose-only effect, or effect the other way, or another doubt; inactive = no such curve, though single readings can be large or run the other way. Non-standard residues stand in square brackets, D forms with d. Residues, ends and D or L forms follow the SMILES beside them. *: point of attachment. Nle = CCCC[C@H](N)C(=O)O; Boc = CC(C)(C)OC(=O)*

biological target: Alpha-galactosidase A (Homo sapiens) (UniProt P06280); experiment: Confirmation of Inhibitors of Human alpha-Galactosidase Using Spleen Homogenate; conditions: alpha-galactosidase enzyme activity; series mostly up to 56.2 µM; activity change: at the top concentration; also: 0% is about no effect
Sequence (P06280 32-429 limits assumed): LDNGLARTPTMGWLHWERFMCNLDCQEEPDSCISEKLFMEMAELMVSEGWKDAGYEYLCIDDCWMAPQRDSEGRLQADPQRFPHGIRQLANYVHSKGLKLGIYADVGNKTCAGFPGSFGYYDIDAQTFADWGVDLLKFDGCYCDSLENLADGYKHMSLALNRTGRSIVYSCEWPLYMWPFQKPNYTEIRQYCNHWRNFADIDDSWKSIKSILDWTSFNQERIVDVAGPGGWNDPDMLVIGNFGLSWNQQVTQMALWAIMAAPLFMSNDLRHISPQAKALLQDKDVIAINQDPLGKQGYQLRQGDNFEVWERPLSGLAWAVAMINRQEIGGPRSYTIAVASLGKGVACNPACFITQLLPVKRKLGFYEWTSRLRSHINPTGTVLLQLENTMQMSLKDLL
Summary of the method: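 AC50 values come from Hill-equation fits of normalised 4-methylumbelliferone fluorescence (365/440 nm, read after NaOH/glycine stop). Enzyme source: spleen homogenate; substrate 1 mM final; pH 5.0 citrate buffer; 40 min at 37C; compound titration 0.5 nM–58 uM.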

Activity change, inactive:
O=c1cc(-c2ccccc2)[nH]c2[nH]n(-c3ccccc3)c(=O)c12 0.265%
COc1ccc(C2C(C(=O)c3ccco3)=C(O)C(=O)N2CC2CCCO2)c(OC)c1 (configuration not stated) -1.95%
O=C(NCC1CCOCC1)c1ccc2nc(Cc3cccc(Cl)c3)oc2c1 -6.97%
Cc1ccc(CCNC(=O)CNC(=S)N(Cc2ccccc2)Cc2cccnc2)cc1 4.95%
CN(C)C=Nc1nc2ccccc2nc1N1CCCC1 12.4% [at 23.6 µM]
COc1cccc(S(=O)(=O)N2CCOCC2)c1 9.2%
CC1CC(C)CN(CC(=O)N2c3ccccc3CCc3ccccc32)C1 (configuration not stated) -3.83%
O=C(COc1ccc2ccccc2c1)N1CCN(C(=O)c2ccco2)CC1 8.9% [at 23.6 µM]
O=S(=O)(c1ccccc1Cl)N1CCOCC1 3.86%
CC1=CC(=C2C=CC(=O)C=C2)C=C(C)N1C -1.91% [at 23.6 µM]
Cc1cccc(S(=O)(=O)c2c(N)n(-c3ccccc3)c3nc4ccccc4nc23)c1 18.9% [at 23.6 µM]
C/C=C1\COC(C(=O)NCCN2CCOCC2)(C(F)(F)F)C=C1C=C1CCCCC1 (configuration not stated) -3.09%
COc1cc(/C=N/Nc2ccc(Cl)c(C(=O)O)c2)ccc1OC(=O)c1ccccc1F -5.95%
COCCNc1c(-c2ccc(O)cc2)nc2ccc(Cl)cn12 -5.9%
CC(C)(C)OC(=O)NCCCC[C@H](NC(=O)c1[nH]cnc1C(=O)Nc1ccc(CNC(=O)OC(C)(C)C)cc1)C(=O)OC(C)(C)C -6.8%
Cc1nnc(SCC(=O)Nc2nsc(-c3ccc(C(C)(C)C)cc3)n2)s1 1.06% [at 23.6 µM]
Cc1ccc2c(=O)c3ccccc3n(CCCN)c2c1C -8.95%
COc1cc(CN2CCC(CO)(Cc3cccc(C(F)(F)F)c3)CC2)ccc1F -4.41%
Cc1ccc(S(=O)(=O)NN2C(=O)/C(=C\c3ccc(Cl)cc3)SC2=S)cc1 -6.49%
COc1cc(CNc2ccc(N3CCOCC3)cc2)cc(Br)c1OC -3.63%
Cc1ccc(S(=O)(=O)N2CCN(CC(=O)N/N=C\c3ccccn3)CC2)cc1 10.8%
CCCC[C@H](NC(=O)[C@@H]1CCCN1C(=O)[C@H]1CCCN1C(=O)[C@H](Cc1ccccc1)NC(=O)[C@@H](Cc1c[nH]c2ccccc12)NC(=O)[C@H](C)NC(=O)[C@H](CCCN=C(N)N)NC(=O)OC(C)(C)C)C(N)=O (Boc-RA[dW]F[dP]P[Nle]-NH2) 1.41%
C(=C/c1nccc2c1[nH]c1ccccc12)/c1ccc2c(c1)OCO2 23.5%
C[C@@H](NC(=O)c1nc[nH]c1C(=O)N[C@@H](Cc1ccccc1)C(=O)OC(C)(C)C)c1ccccc1 1.74%
O=c1[nH]c(CN2CCN(c3ccccc3O)CC2)nc2ccccc12 9.3%
COc1cc2cc(CN(Cc3nnnn3Cc3ccccc3)CC3CCCO3)c(=O)[nH]c2cc1OC (configuration not stated) 6.87% [at 23.6 µM]
COc1cccc2cc(-c3nc(-c4ccccc4)c(C)s3)c(=O)oc12 6.7%
Cc1cnc(C(=O)Nc2cc(S(=O)(=O)N3CCOCC3)ccc2N2CCN(C)CC2)cn1 1.16%
O=C(O)c1c(-c2ccccc2)c2oc3ccccc3c2[nH]c1=O 12.2% [at 23.6 µM]
COC(=O)c1cccc(S(=O)(=O)N2CCOCC2)c1 10.6%
CC(=O)N1CCN(c2ccc(NCc3ccccc3)cc2)CC1 -8.48%
Cc1oc2c(O)c(O)ccc2c(=O)c1-c1cnn(-c2ccccc2)c1 -10.3%
Nc1cnc(Nc2ccc(Br)cc2)nc1N -1.95%
CCOc1c(Br)cc(CNc2ccc(N3CCOCC3)cc2)cc1OC -4.15%
O=C(O)c1c[nH]c2ccc(S(=O)(=O)N3CCOCC3)cc12 -1.11%
NC(=O)NN=C1c2cc(S(=O)(=O)N3CCOCC3)ccc2-c2ccc(S(=O)(=O)N3CCOCC3)cc21 8.14%
O=S(=O)(c1ccc(Br)cc1)N1CCOCC1 9.71%
